Screens from PubChem BioAssay.
A selection: hits, their analogues and other compounds. The true share with any hit is near 9%.
IMPase inh = qHTS Assay for Identifying the Cell-Membrane Permeable IMPase Inhibitors. inhibition (IP1 accumulation), % at 46.1 µM. 120,000 tested, under 10 active. Inositol monophosphatase 1 (Rattus norvegicus), P97697. CHO-M1 cells, IP1 accumulation, HTRF TR-FRET ratio; active = well fitted curve in the direction sought with a large enough effect in the signal ratio, not every such curve was filed as active; inconclusive = small, poorly fitted or top-dose-only effect, or a change in a side signal; inactive = no such curve, though single readings can be large or run the other way; the % refers to the signal ratio;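 also: cells stimulated with carbachol in lithium chloride buffer; plate controls were DMSO basal wells for no effect and reference inhibitor wells for full effect; higher means more IMPase inhibition seen as more IP1 and lower FRET ratio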
Target sequence (P97697 whole entry, looked up): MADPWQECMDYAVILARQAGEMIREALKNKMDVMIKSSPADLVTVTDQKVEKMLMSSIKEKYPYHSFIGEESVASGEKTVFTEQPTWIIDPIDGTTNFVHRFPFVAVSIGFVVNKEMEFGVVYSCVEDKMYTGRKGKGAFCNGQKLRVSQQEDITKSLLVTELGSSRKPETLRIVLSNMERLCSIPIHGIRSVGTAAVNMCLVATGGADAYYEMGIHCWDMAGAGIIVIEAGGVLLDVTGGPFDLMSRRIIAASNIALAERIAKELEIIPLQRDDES
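The IP-One HTRF competitive assay in carbachol-stimulated CHO-M1 cells quantifies cellular IP1. Compounds spanned up to 46 uM final, and activity is expressed as AC50 from concentration-response fits of the ratio and donor data.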
HPGD inh = qHTS Assay for Inhibitors of HPGD (15-Hydroxyprostaglandin Dehydrogenase) | actives 4.3% (n = 150,000) | 15-hydroxyprostaglandin dehydrogenase [NAD(+)] (Homo sapiens), P15428 | purified HPGD, NADH fluorescence kinetic, PGE2 substrate | Potency, µM, for inactives: at the top dose activity change, negative = inhibition, most hits filed as inhibitors; also: potency is read from the fitted curve at half-maximal effect
Target sequence (P15428 whole entry, looked up): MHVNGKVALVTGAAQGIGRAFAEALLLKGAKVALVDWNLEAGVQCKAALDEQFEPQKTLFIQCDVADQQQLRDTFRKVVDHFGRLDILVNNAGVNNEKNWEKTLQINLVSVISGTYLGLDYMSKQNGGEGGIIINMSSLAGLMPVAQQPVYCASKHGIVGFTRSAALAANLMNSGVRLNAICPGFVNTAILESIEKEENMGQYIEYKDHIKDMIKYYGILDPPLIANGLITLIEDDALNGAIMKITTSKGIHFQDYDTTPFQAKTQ
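20 nM HPGD preincubated 15 min at room temperature with compound in 50 mM Tris-HCl pH 8, 0.01% Tween 20. Started with 1 mM NAD+ and 30 uM prostaglandin E2; NADH fluorescence (360/450 nm) read 5 times over 30-s intervals, last minus first.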
ALDH1A1 inh = qHTS Assay for Inhibitors of Aldehyde Dehydrogenase 1 (ALDH1A1). Aldehyde dehydrogenase 1A1 (Homo sapiens), P00352. Purified ALDH1A1, NADH fluorescence, propionaldehyde substrate. Potency, µM (series often up to 75.3 µM), without a hit: at the top dose activity, negative = inhibition, hits mostly inhibitors. actives 7.3% (n = 220,000);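 also: potency is read from the fitted curve at half-maximal effect; plate controls were no enzyme wells and a reference inhibitor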
* hit, by the source's call; ? = inconclusive; . = no result shown; [ ] = remark or other dose. Unless noted, calls follow the shape of the dose curve; as a rule, active = well fitted inhibition curve with a large enough effect (not every such curve was filed as active); inconclusive = small, poorly fitted or top-dose-only effect, or another doubt; inactive = no such curve, though single readings can be large or run the other way. Unless noted, % is scaled to controls: 0 for no effect and ±100 for the full control effect.

SMILES	IMPase inh	HPGD inh	ALDH1A1 inh
C=C1c2cccc(C(F)(F)F)c2O[C@H](C(=O)OCC)C1OC (mixture of isomers)	.	-8.7%	2.5%
COc1cc(/C=N/NC(=O)COc2cccc(F)c2)ccc1OS(=O)(=O)c1ccc(C)cc1	.	-22.4%	8.91µM*
CC(C)C[C@H](NC(=O)c1nc[nH]c1C(=O)NCc1ccccc1)C(=O)OCc1ccccc1	.	.	-6.2%
Oc1oc(-c2ccco2)nc1C=Nc1ccccc1	13.3	-1.4%	22.4µM*
CN(C)S(=O)(=O)Oc1cccc(C(=O)Nc2cccc(Cl)c2)c1	8.6	-21.6%	0.794µM*
C[N+](C)(C)C/C=C1/COCO1	-4.4	-6.5%	2.0%
N=C1/C(=C\c2ccc(-c3cccc(Cl)c3)o2)C(=O)N=C2SC=C(c3ccccc3)N12	-4.0	14.1µM*	?
C=CCOC(=O)/C(=C/c1ccco1)NC(=O)/C=C/c1ccccc1	-0.9	-29.4%	15.8µM*
COc1ccc(NC(=O)c2cnc(C)cn2)cc1-n1cnnn1	-10.6	-10.5%	4.3%
O=C(CCCN1CCC(O)(c2ccc(Br)cc2)CC1)c1ccc(F)cc1	-0.3[20.6 µM]	1.6%	7.9%[20.9 µM]
C=CC[C@@H]1C=C[C@@H](O/N=C2/[C@H]3O[C@@H]3[C@@H](O)[C@H]3[C@H]2CCn2c(=O)n(-c4ccccc4)c(=O)n23)[C@@H](CO)O1	.	.	7.8%[13.5 µM]
O=C(CSc1ccccn1)Nc1ccc2c(c1)oc1ccccc12	.	25.1µM*	-1.1%
CC(C)(C)NC(=O)CSc1nc2ccc(NC(=O)CSc3nnnn3Cc3ccccc3)cc2s1	7.7	8.91µM*	3.98µM*
O=C(CNCC1CCCO1)Nc1ccccc1-n1cccc1 (centres undefined)	-6.9	-2.5%	?
CC(=O)Cn1ncc(Br)c(Br)c1=O	.	.	3.55µM*
Cc1cccc(C(=O)N2CCCCCC2)c1	2.3	5.01µM*	12.6%
CC(C)OC(=O)CSc1nnc(-c2cnccn2)n1-c1ccc(Cl)cc1	3.9	-20.4%	10µM*
CSCC[C@H](NC(=O)Nc1ccc(OC(F)(F)F)cc1)C(=O)O	.	.	6.6%
O=C(CN1CCCN(S(=O)(=O)c2ccc(Br)s2)CC1)Nc1ccc(Cl)cc1	10.5	-11.9%	4.47µM*
O=C(OCc1cc2ccccc2[nH]c1=O)C1CCCO1 (centres undefined)	3.2	.	?
COc1cccc([C@@H]2Oc3ccc(OC)cc3C(=O)[C@H]2OC(=O)NCCc2ccc(OC)c(OC)c2)c1	.	-20.2%	6.5%
Cc1nc(SCC(=O)NC(=O)NCc2ccco2)nc(C)c1C	.	.	-6.5%
C=CCc1c(C)nc(SC)nc1Nc1ccc(C(C)=O)cc1	0.2	-29.6%	8.91µM*
O=C(NCCN1CCc2ccccc2C1)C1CC(=O)N(C2CCCC2)C1 (centres undefined)	5.8	?	35.5µM*
CC(=O)N(C)C1=C(O)c2ccccc2C(=O)C1=O	-12.5	-15.9%	?
SMILES	IMPase inh	HPGD inh	ALDH1A1 inh
CCN(CC)S(=O)(=O)c1ccc2c(c1)nc(CCC(=O)Nc1ccc(N3CCOCC3)cc1)n2C	.	.	3.9%
Cc1cc(C(F)(F)F)n(-c2nc(C(=O)NN)cs2)n1	.	.	2.24µM*
COc1ccccc1NCC(=O)NNCC(=O)Nc1ccc(F)c(Cl)c1	.	.	-4.7%
COc1ccc(C(=O)Cn2c(C(=O)/C=C/c3ccccc3)nc3ccccc32)cc1	-18.8	-24.2%	-6.5%
COc1ccccc1-n1c(C)c2c(OC)cccc(=O)c2c1C	.	11.2µM*	?
COC(C(=O)Nc1ccc(F)cc1F)c1ccccc1 (centres undefined)	5.0	-2.4%	-7.4%
CCCCN(C)C(=O)c1nc2ccccn2c1CN1CCN(C(=O)c2cccs2)CC1	.	.	6.31µM*
O=C(CSc1nc(-c2ccccc2)cs1)NCc1ccco1	-13.8	28.2µM*	25.1µM*
O=C(O)c1cnc2ccccc2n1	-3.5	?	25.1µM*
Cc1ccc(S(=O)(=O)Nc2cc(C(F)(F)F)ccc2N2CCOCC2)cc1C	.	-4.5%	?
CN(C)c1ccc(/C=C/C=N/Nc2nc(N3CCOCC3)nc(N3CCOCC3)n2)cc1	.	.	8.3%
COc1ccc(N=CC2=C(O)CCCC2=O)cc1	2.6	-19.7%	?
CCN1CCCC1CNC(=O)c1ccc(Cc2nc3ccccc3[nH]2)cc1 (centres undefined)	.	-9.4%	-0.1%
Cn1c(=S)n(CCC(=O)O)c2ccccc21	.	.	-1.3%
O=C(COC(=O)COc1ccc(Cl)cc1)Nc1ccc(N2CCOCC2)cc1	.	.	4.1%
Cc1ccc(NC(=S)N/C(=N/S(=O)(=O)c2ccccc2)c2ccccc2)cc1	3.1	?	?
O=C(COC(=O)CNC(=O)c1ccccc1)Nc1cccc(Br)c1	?	.	16.3%
CCn1nnnc1-c1ccc(OC)c(S(=O)(=O)N2CCCCC2)c1	1.3	-5.1%	?
CC1=NN(c2ccc(Br)cc2)C(=O)/C1=C/c1cccs1	4.6	14.1µM*	2.24µM*
O=c1[nH]c2cc3c(cc2cc1CN(Cc1nnnn1C1CCCC1)C1CCCC1)OCCO3	0.4	-4.6%	?
O=S(=O)(Nc1cccc(-c2ccc3nncn3n2)c1)c1ccc(Cl)s1	.	.	2.2%
CCOC(=O)c1c(NC(=O)CC2SC(N)=NC2=O)sc2c1CCC(C)C2 (centres undefined)	.	-24.4%	15.8µM*
O=c1c2c3c(sc2ncn1/N=C/c1ccco1)CCCC3	1.6	-3.8%	?
CC1(C)CC(=O)C(C(c2ccco2)C2C(=O)CC(C)(C)CC2=O)C(=O)C1	18.6	7.94µM*	?
COc1ccccc1C(=O)NCC(=O)N/N=C/c1cccc(Cl)c1	.	.	24.7%
SMILES	IMPase inh	HPGD inh	ALDH1A1 inh
CCOC(=O)c1c(-c2ccccc2)csc1/N=C/C1C(=O)CCCC1=O	.	-6.7%	3.55µM*
Cc1noc(C)c1C(=O)N1CCC2(CCCN(C(=O)Nc3cccc(C#N)c3)C2)CC1	.	-4.8%	6.4%
Cc1cccc(C)c1N1C(=O)c2ccccc2C1=O	3.0	-4.2%	7.2%
Brc1ccc(C2Nc3cccc4cccc(c34)N2)o1	1.6	?	4.47µM*
COc1ccc2c(c1)O[C@@H](c1ccc3c(c1)OCO3)[C@H](OC(=O)NS(=O)(=O)c1ccc(F)cc1)C2=O	.	-12.6%	?
O=C(Cn1c(=O)oc2ccccc21)Nc1ccc(C(=O)O)cc1	-8.9	.	.
COc1ccc(CCNC(C)=O)cc1	7.2	-3.5%	7.8%
Cc1cccc(NC(=O)COC(=O)Cc2cccc(C(F)(F)F)c2)c1C	-2.3	-16.6%	5.9%
Cc1cccc2cc(CN(Cc3ccc(F)cc3)Cc3nnnn3C3CCCC3)c(=O)[nH]c12	0.2	6.9%	14.1µM*
c1ccc(COc2ccc(OCCCn3cncn3)cc2)cc1	2.9	-14.4%	-2.5%
CC(OC(=O)c1ccc2ncsc2c1)C(=O)Nc1ncc(Cl)cc1Cl (centres undefined)	.	-9.3%	14.6%
CCCN(CCC)S(=O)(=O)c1ccc(C(=O)NNc2nc(-c3ccccc3)c3cc(Br)ccc3n2)cc1	.	-17.7%	5.5%
Cc1ccc2cc(CNC(C)C)c(=O)[nH]c2c1	3.4	-10.1%	?
O=C(CSc1nncn1-c1cccnc1)N(c1ccccc1)c1ccccc1	.	.	15.8µM*
CCCc1ccc(-c2cc(C(=O)NC3=NCCS3)c3ccccc3n2)cc1	-8.8	.	2.1%
O=C(CCSCc1ccc(Cl)cc1)NCCc1ccccc1	5.2	?	2.8%
COc1ccc(Nc2nc(N)nc(CSc3nc(C)cc(C)n3)n2)cc1	.	.	0.8%
COc1ccccc1-c1nccc(NC2CCNCC2)n1	.	.	1.4%
CC(=O)c1cccc(N(CC(=O)N2CCCC2)S(C)(=O)=O)c1	11.9	0.1%	25.1µM*
CCC(Sc1nc(C)cc(=O)[nH]1)C(=O)Nc1sc2c(c1C#N)CCCC2 (centres undefined)	3.0	-11.4%	?
Cc1csc(SCC(=O)Nc2nc(-c3ccccc3)cs2)n1	-0.5	-11.7%	0.4%
